Among the data in the supplement of paper PMC9492666 are relative cell viability values, retold here.

Each structure is given as a SMILES string.
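Further: viability read out with the CCK-8 kit in 96-well plates, screening a set of 303 compounds acting on lipid metabolism targets.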

The experiment relates to MDA-MB-231. Description: relative cell viability, compound alone, vs DMSO (fraction of DMSO control); higher = less growth inhibition. The following applies: 72 h.
The compound `CC(C)(O)c1ccccc1CC[C@@H](SCC1(CC(=O)O)CC1)c1cccc(/C=C/c2ccc3ccc(Cl)cc3n2)c1` [Montelukast] displayed a relative cell viability of 0.857.

As for `CC(C)(C)NC(=O)[C@H]1CC[C@H]2[C@@H]3CC[C@H]4NC(=O)C=C[C@]4(C)[C@H]3CC[C@]12C` [Finasteride], the relative cell viability was 0.934.

In turn, `O=C(c1ccc(NS(=O)(=O)c2cccc3cccnc23)cc1)N1CCN(CC2CC2)CC1` [Mitapivat] came in with a relative cell viability of 0.935.

`CCCCCCCCCCOc1ccc(C(=O)Nc2cc(C(=O)NCCCC)ccc2SC)cc1` yielded a relative cell viability of 1.06.

On to `CC1=C(C)C(=O)C(C(CCCCCC(=O)O)c2ccccc2)=C(C)C1=O` (stereo not drawn) [Seratrodast], for which the relative cell viability worked out at 0.809.

With `N=C(N)NCCC(=O)O` [3-Guanidinopropionic Acid], the relative cell viability is 0.94.

Consider `C=CCc1ccc(O)c(-c2cc(CC=C)ccc2O)c1` [Magnolol], for which the relative cell viability worked out at 0.968.

On to `CC[C@H](C)C(=O)O[C@H]1C[C@@H](C)C=C2C=C[C@H](C)[C@H](CC[C@@H]3C[C@@H](O)CC(=O)O3)[C@H]21` [Lovastatin], for which the relative cell viability was determined as 0.657.

`CN(C(=O)n1cnc(-c2ccc[n+]([O-])c2)c1)C1CCCCC1` had a relative cell viability of 0.934.

`COc1ccc(-c2cc(=O)c3c(O)c(OC)c(O)cc3o2)cc1OC` [Eupatilin] registered a relative cell viability of 0.739.

As for `COc1ccc([C@@H]2OC[C@H]3[C@@H]2CO[C@@H]3c2ccc(O[C@@H]3O[C@H](CO)[C@@H](O)[C@H](O)[C@H]3O)c(OC)c2)cc1OC` [Forsythin], the relative cell viability was found to be 1.06.

Regarding `C=C(C)[C@@H]1CCC2=CC(=O)C[C@@H](C)[C@]2(C)C1` [Nootkatone], the relative cell viability turned out to be 1.02.

`O=C(OC(C(F)(F)F)C(F)(F)F)N1CCN(Cc2ccc(C(F)(F)F)cc2N2CCCC2)CC1` showed a relative cell viability of 1.01.
